Bioassay records (PubChem)
VACV mCherry inh = vaccinia inhibition (mCherry reporter) | Vaccinia virus mCherry reporter infection, fluorescence | Potency, µM (titrated, usually from 36.5 µM), without a hit: at the top dose activity change, negative = inhibition, actives largely listed as inhibitors | hit rate 0.63% among 310,000 | AID 720579; calls by dose curve; tested in A549 cells; further: on the % scale 0 is the no-effect control and ±100 the full control effect; nearly all actives have a fitted effect of over 35% in size
HCV inhibitor = inhibitors of hepatitis C virus infection. Huh7.5.1 HCVcc-Cre infection, luciferase reporter, 44 h. AID 651820. Potency, µM (highest dose often 41.8 µM), without a hit: at the highest dose activity change, negative = inhibition, usual class: inhibitors. hit rate 3.4% among 340,000; further: on the % scale 0 is the no-effect control and ±100 the full control effect
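After 44 h co-culture of compound, cells and HCVcc-Cre (~0.5 moi), substrate is added for 15 min at room temperature and luciferase measured over 15 sec. Cells were seeded at 1,000/well and pre-cultured 4 h.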
NS1 inh = influenza NS1 inhibition. AID 2326. hit rate 0.4% among 270,000. Potency, µM (series often up to 46.1 µM), without a hit: at the top dose activity, positive = more growth; calls by dose curve; further: actives are rising curves; nearly all actives have a fitted effect of over 50% in size
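OD600 was taken as the measure of yeast growth restored by compound in an NS1-expressing S. cerevisiae strain. Cells had been washed out of glucose medium and diluted 1:100 into galactose -URA medium, pH 6.0.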
Vaccinia Venus = inhibitors of vaccinia virus (Venus reporter); Vaccinia virus Venus reporter expression, fluorescence; Potency, µM (series often up to 36.5 µM), for inactives: at the top dose activity change, negative = inhibition, most hits filed as inhibitors; hit rate 0.46% among 330,000; calls by dose curve; tested in A549 cells; further: on the % scale 0 is the no-effect control and ±100 the full control effect; nearly all actives have a fitted effect of over 30% in size
Pf growth 96h = P. falciparum growth inhibition at 96 hour, primary screen for plastid delayed-death inhibitors; Potency, µM (highest dose often 28.7 µM), for inactives: top-dose activity change, negative = inhibition, most hits filed as inhibitors; hit rate 6.9% among 320,000; P. falciparum luciferase reporter growth, 96 h; further: on the % scale 0 is the no-effect control and ±100 the full control effect
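Parasite growth measured via integrated firefly luciferase reporter in P. falciparum. Infected erythrocytes at 2% hematocrit, 0.05% parasitemia final were treated 96 hours at 37 C under 5% CO2, and luminescence was read.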
Pf growth 48h = P. falciparum growth inhibition at 48 hours (one generation) | P. falciparum luciferase growth in erythrocytes, 48 h | Potency, µM (series often up to 28.7 µM), without a hit: at the highest dose activity change, negative = inhibition, usual class: inhibitors | hit rate 5.9% among 310,000; further: on the % scale 0 is the no-effect control and ±100 the full control effect
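Here the parasites carry a stable luciferase gene and grow inside erythrocytes in Albumax-based RPMI medium with compound for one erythrocytic cycle. Activity is scored as loss of luminescent signal.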
Starred values were filed as active, the others as inactive; i = inactive; ? = inconclusive; . = no result given; [ ] = dose if it differs, or a comment. This is a sample that favours compounds with a hit; in the whole collection about 11% have one here. Unless noted, the call rests on the fitted dose curve; in most records, active means well fitted inhibition curve with a large enough effect; inconclusive means small, poorly fitted or top-dose-only effect, or another doubt; inactive means no such curve, though single readings can be large or run the other way. Potency means the concentration at half of the fitted maximal effect.

SMILES	VACV mCherry inh	HCV inhibitor	NS1 inh	Vaccinia Venus	Pf growth 96h	Pf growth 48h
Cc1ccccc1N1CC(C(=O)Nc2nnc(SCCN3CCOCC3)s2)CC1=O (configuration not stated)	.	1%	?	.	4.1µM*	?
CCOc1cccc(-c2nn3c(-c4cc(C)[nH]n4)nnc3s2)c1	-29%	-29%	-2%	-13%	1.7µM*	?
O=C(COC(=O)CNC(=O)c1ccc(Cl)c([N+](=O)[O-])c1)NCC1CCCO1 (configuration not stated)	.	6%	.	.	10%	-14%
COc1cc(O)c(C(CCN2CCCCC2)c2ccc(N(C)C)cc2)c(OC)c1 (configuration not stated)	?	-11%	-3%	-22%	0.83µM*	1.3µM*
Cc1ccccc1-n1c(SCc2csc(Nc3ccccc3)n2)nnc1-c1cccnc1	-3%	?	5%	-26%	9.3µM*	?
CCC(=O)N1CCN(c2ccc(NC(=O)c3ccco3)cc2Cl)CC1	-8%	-4%	-16%	-2%	-1%	?
CCNc1ccc(C(=O)OCC)cc1NC(=O)c1cccc(N(C)C)c1	?	?	-13%	?	-27%	?
Cc1cc(C(=O)NC2CC(C)(C)Cc3c2cnn3-c2ccccc2)n(C)n1 (configuration not stated)	i	-15%	-30%	-7%	?	-3%
O=C(N/N=C/c1ccccc1O)c1ccc2c(c1)OCO2	?	5.6µM*	-39%	?	104%	-6%
CCN1CCN(c2ccc(NC(=O)c3ccc(OC)c(S(=O)(=O)N4CCCC4)c3)cc2)CC1	.	-9%	.	.	?	4%
CC(C)CC(C(=O)OCC(=O)c1c(N)n(C)c(=O)n(C)c1=O)N1C(=O)c2ccccc2C1=O (configuration not stated)	-17%	10%	-27%	-18%	-29%	-14%
O=C(CCCC1=NS(=O)(=O)c2ccccc2N1)N1CCN(c2ccc(Cl)cc2)CC1	-9%	-13%[8.37 µM]	-5%	-24%	?	-19%
CC1CCCCC12NC(=O)N(CC(=O)OCc1cccc(F)c1)C2=O (configuration not stated)	.	2%	.	.	?	13µM*
C=CCn1c(SCC(=O)NCc2ccccc2)nnc1C1CCCCC1	.	0%	-1%	-8%	-14%	-7%
COc1ccc(-c2cc(C(F)(F)F)nc(N3CCCCCC3)n2)cc1	.	?	0%	.	16%	2%
COc1ccc(NC(=O)c2ccccc2Cl)cc1NC(=O)CN1CCOCC1	.	-15%	-10%	-1%	-2%	?
Cc1cc(C)c2c(=O)[nH]c(SCC(=O)c3ccc(C(C)C)cc3)nc2n1	.	-6%	?	.	.	3%
COc1ccc2cc1Oc1ccc(cc1)C[C@H]1c3cc(c(OC)cc3CCN1C)Oc1c(OC)c(OC)cc3c1[C@H](C2)N(C)CC3	-5%	?	1%	-17%	2.1µM*	2.1µM*
CCOC(=O)c1c(C)[nH]c(C)c1C(=O)COC(=O)c1cccc(S(=O)(=O)NC)c1	-5%	-25%	-6%	-20%	25%	4%
CCOc1ccc(CCNC(=O)Cn2c(-c3nonc3N)nc3ccccc32)cc1OCC	6%	14µM*	18%	5%	?	?
C=C(C)c1cccc(C(C)(C)NC(=O)NCc2ccncc2)c1	i	-3%	1%	-8%	?	13µM*
COc1cc(SC#N)ccc1N=Cc1c(C)[nH]n(-c2ccc(C)c(C)c2)c1=O	i	?	-4%	-14%	-28%	5.2µM*
COc1ccc(S(=O)(=O)Nc2ccc3c(c2)OCCO3)cc1Cl	?	11µM*	-14%	-26%	.	10%
Cc1cc(N2CCN(C)CC2)nc2ccc(NC(=O)CCC(=O)N3CCN(c4ccc([N+](=O)[O-])cc4)CC3)cc12	?	11µM*	-11%	-29%	-21%	5.2µM*
CN(c1ccc(OCC(=O)Nc2nc(-c3ccccc3)cs2)cc1)S(=O)(=O)c1ccc(F)cc1	?	10µM*	19%	-19%	?	-18%
SMILES	VACV mCherry inh	HCV inhibitor	NS1 inh	Vaccinia Venus	Pf growth 96h	Pf growth 48h
Cc1ccc(NC(=O)Nc2nc(-c3ccc(C)s3)cs2)cc1	.	?	12%	?	15µM*	-11%
O=C(NCc1ccccc1)C1CCC(CNc2c(N3CCCCC3)c(=O)c2=O)CC1 (configuration not stated)	7%	-10%[8.37 µM]	-12%	0%	12µM*	2%
O=C(COC(=O)Cc1n[nH]c(=O)c2ccccc12)NNC(=O)c1ccc(Br)cc1	.	23%	.	.	.	.
CCOC(=O)c1c(C)[nH]c(C)c1S(=O)(=O)N1CCCC(C(=O)Nc2ccccc2OCC)C1 (configuration not stated)	-11%	.	.	-11%	.	.
CN1CCCC(CN2c3ccccc3Sc3ccccc32)C1 (configuration not stated)	-29%	?	6%	-27%	?	?
Cc1ccc(/C=N/Nc2ncnc3nc[nH]c23)cc1	.	-4%	0%	.	11%	-4%
CS(=O)(=O)Nc1cccc(NC(=O)C2Cc3c(-c4cccc(F)c4)ccnc3O2)c1 (configuration not stated)	8.9µM*	.	.	10µM*	.	.
Cc1ccc(-c2nnn(CC(=O)N(c3ccccc3F)C(C(=O)NCC3CCCO3)c3c[nH]c4ccccc34)n2)cc1 (configuration not stated)	.	?	24%	.	12µM*	12µM*
Cc1ccc([C@@H]2CC=C(C(=O)O)[C@H](c3ccc(F)cc3)N2S(=O)(=O)c2ccc(C)cc2)cc1	-19%	16%	.	-8%	78%	32%
COc1ccc(CN2CCNC(=O)C2CC(=O)NC2CCCC2)cc1OC (configuration not stated)	-13%	17%	11%	-14%	?	-15%
O=C(NCCCN1CCOCC1)c1cc(C(=O)C2CCCCC2)c[nH]1	0%	20%	.	3%	0%	10µM*
CC(C)CC(c1nnnn1CCc1ccccc1)N1CCC(C(N)=O)CC1 (configuration not stated)	.	18%	-3%	-17%	9.3µM*	19%
O=C(COC(=O)c1cc2c(s1)CCCCC2)NC1CCS(=O)(=O)C1 (configuration not stated)	i	15%	.	-12%	25%	0%
CCCOc1ccccc1Nc1nnc(C)c(=O)[nH]1	.	13%	-3%	.	13µM*	15%
O=C(O)c1cc(NCc2ccccc2C(F)(F)F)ccc1N1CCOCC1	.	18%	4%	.	8%	25%
COC(=O)c1c(C(=O)OC)c(-c2ccc(C(C)(C)C)cc2)n2c1CS(=O)C2 (configuration not stated)	-9%	1%	.	-6%	?	10µM*
